Compound activity as filed in PubChem BioAssay.
Hedgehog inh = Sonic Hedgehog pathway inhibition; Shh-LIGHT2 Gli-luciferase reporter, 30 h; inhibition, % (test concentration not listed); 22,000 tested, 2.1% active;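 active = mean inhibition across valid replicates above about 65%, limit read from the data; inconclusive = mean under the limit, yet half or more replicates past it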;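 note: pathway switched on by Shh-conditioned medium diluted 1 in 25 in low serum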
NOMO-1 viab = STK33 inhibitor candidate reducing NOMO-1 cell viability. inhibition, % (no concentration beside the values). 37,000 tested, 7.5% active. NOMO-1 AML viability, CellTiter-Glo luminescence, 72 h; in the data active = inhibition above about 80%; inconclusive = no clear call, values can overlap the other calls
PD-1 reversal = activators reversing PD-1 mediated T-cell inhibition; AID 2316; 29,000 tested, under 10 active; primary human CD4 T cells, PD-L1 beads, CellTiter-Glo 96 h; activation, % (no concentration beside the values); call rule not given here
Numbers stand for hits. Most compounds without a hit are left out; they make up all but 7.7% or so of the library.

For Cc1ccc(Nc2nc(N)nc(COc3cccc4cccnc34)n2)cc1 the results were NOMO-1 viab 111 and PD-1 reversal inactive.
C[C@H](CO)N1C[C@H](C)[C@H](CN(C)Cc2ccc(C(=O)Nc3ccccc3N)cc2)Oc2ccc(NC(=O)C3CC3)cc2C1=O was read as NOMO-1 viab inconclusive and PD-1 reversal inactive.
Cc1ccc(Cl)cc1NC(=O)C(C)NS(=O)(=O)c1ccc(Br)cc1 (configuration not stated) was read as NOMO-1 viab inactive and PD-1 reversal inactive.
For COc1ccc(C(C)C)cc1S(=O)(=O)Nc1ccccn1 the results were NOMO-1 viab inactive and PD-1 reversal inactive.
`C[C@H]1CN([C@@H](C)CO)C(=O)Cc2cc(NC(=O)Nc3ccc4c(c3)OCO4)ccc2O[C@H]1CN(C)CC1CCCCC1` gave Hedgehog inh inactive, NOMO-1 viab inactive and PD-1 reversal inactive.
`N#CC(C(=O)c1ccco1)c1nc2ccccc2[nH]1` (configuration not stated) gave Hedgehog inh inactive, NOMO-1 viab inactive and PD-1 reversal inactive.
`CCSc1ncc(Cl)c(C(=O)Nc2nnc(SCc3ccccc3F)s2)n1` gave NOMO-1 viab inactive and PD-1 reversal inactive.
COc1cc(/C=C2/SC(=Nc3cc(C)cc(C)c3)NC2=O)cc(Br)c1OC was read as Hedgehog inh inactive, NOMO-1 viab 120 and PD-1 reversal inactive.
Cc1cc(C)nc(Nc2n[nH]c(COc3cccc4cccnc34)n2)n1 was read as NOMO-1 viab inactive and PD-1 reversal inactive.
For C[C@@H]1CN([C@H](C)CO)C(=O)c2cc(NC(=O)Nc3cccc4ccccc34)ccc2O[C@@H]1CN(C)Cc1ccc(Oc2ccccc2)cc1 the results were Hedgehog inh inactive and NOMO-1 viab 89.
For CCOc1ccc(C)cc1S(=O)(=O)NCC1CCCO1 (configuration not stated) the results were NOMO-1 viab inactive.
For CS(=O)(=O)N1CCN(c2ccccc2NC(=O)COc2ccc(Cl)cc2)CC1 the results were NOMO-1 viab inactive and PD-1 reversal inactive.
CCOc1ccc(S(=O)(=O)Nc2nc3ccccc3nc2Nc2ccccc2)cc1 was read as Hedgehog inh inconclusive, NOMO-1 viab inactive and PD-1 reversal inactive.
`C[C@@H]1CN([C@@H](C)CO)C(=O)Cc2cc(NC(=O)Nc3ccc(F)cc3)ccc2O[C@@H]1CN(C)CC1CCCCC1` gave Hedgehog inh inactive, NOMO-1 viab 81 and PD-1 reversal inactive.
For CCOC(=O)Nc1ccc2c(c1)N(C(=O)CCN1CCOCC1)c1ccccc1CC2 the results were NOMO-1 viab inactive.
`COc1ccc(NC(=O)Nc2cccc3c2O[C@H](CN(C)Cc2ccc(Oc4ccccc4)cc2)[C@H](C)CN([C@H](C)CO)C3=O)cc1` gave Hedgehog inh inactive, NOMO-1 viab inactive and PD-1 reversal inactive.
`COc1cccc(/C=N/n2cnnc2)c1` gave Hedgehog inh inactive, NOMO-1 viab inactive and PD-1 reversal inactive.
C[C@H](CO)N1C[C@H](C)[C@H](CN(C)C(=O)Nc2ccccc2)Oc2c(NC(=O)CCCCCC(=O)Nc3ccccc3N)cccc2C1=O was read as NOMO-1 viab inactive and PD-1 reversal inactive.
For COc1ccc(NC(=O)Nc2cccc3c2O[C@@H](CN(C)Cc2ccccc2)[C@@H](C)CN([C@@H](C)CO)C3=O)cc1 the results were Hedgehog inh inactive, NOMO-1 viab inactive and PD-1 reversal inactive.
For Cc1ccc(C(Nc2ccccn2)c2ccc3cccnc3c2O)cc1 (configuration not stated) the results were NOMO-1 viab 112.3.
Screening C[C@@H]1CN([C@@H](C)CO)C(=O)c2cc(NC(=O)C3CC3)ccc2O[C@@H]1CN(C)Cc1ccc(C(=O)Nc2ccccc2N)cc1 returned NOMO-1 viab 105 and PD-1 reversal inactive.
Screening C[C@@H]1CCCCO[C@H](CN(C)Cc2ccc(Cl)c(Cl)c2)[C@@H](C)CN([C@H](C)CO)C(=O)c2cc(NS(=O)(=O)c3ccc(Cl)cc3)ccc2O1 returned Hedgehog inh inactive, NOMO-1 viab 115.8 and PD-1 reversal inactive.
`C[C@@H]1CN([C@@H](C)CO)C(=O)c2cccc(NC(=O)CCCCCC(=O)Nc3ccccc3N)c2O[C@@H]1CN(C)Cc1ccc(Oc2ccccc2)cc1` gave NOMO-1 viab 126 and PD-1 reversal inactive.
For CCn1c(SCC(=O)Nc2cccc(C)c2C)nnc1-c1ccc(Cl)c(Cl)c1 the results were NOMO-1 viab inactive and PD-1 reversal inactive.
`COC(=O)c1ccccc1NC(=O)C(C)NS(=O)(=O)c1cc(Cl)ccc1Cl` (configuration not stated) gave NOMO-1 viab inactive and PD-1 reversal inactive.
Screening CCOc1ccccc1NC(=O)c1ccccc1N(C)S(=O)(=O)c1ccc(C)cc1 returned NOMO-1 viab inactive.
Screening Cc1noc(C)c1NC(=O)Nc1ccc2c(c1)CC(=O)N([C@@H](C)CO)C[C@H](C)[C@H](CN(C)Cc1ccc(-c3ccccc3)cc1)O2 returned Hedgehog inh inactive, NOMO-1 viab 98.7 and PD-1 reversal inactive.
`COC(=O)COc1ccc2c(=O)c(Oc3cnn(-c4ccccc4)c3)c(C(F)(F)F)oc2c1C` gave NOMO-1 viab inactive and PD-1 reversal inactive.
Screening C[C@H]1CN([C@@H](C)CO)C(=O)c2cc(NC(=O)C3CCCCC3)ccc2O[C@@H]1CN(C)Cc1ccncc1 returned NOMO-1 viab inactive and PD-1 reversal inactive.
For CC(Oc1ccc(C(=O)Nc2ccc(Cl)cc2)cc1)C(=O)Nc1ccc(Br)cc1 (configuration not stated) the results were NOMO-1 viab 136 and PD-1 reversal inactive.
COc1c(O)cc2oc3cc(O)c(CC=C(C)C)c(O)c3c(=O)c2c1CC=C(C)C was read as Hedgehog inh inactive, NOMO-1 viab 98 and PD-1 reversal inactive.
Screening Cc1sc(NC(=O)c2cc(-c3cccnc3)nc3ccccc23)c(C(=O)NC2CCCCC2)c1C returned NOMO-1 viab 98.
Screening CCOc1cc(S(=O)(=O)NCc2ccco2)ccc1Cl returned NOMO-1 viab inactive.
Screening O=C(O)COc1ccc(C(=O)Nc2ccc(F)cc2)cc1 returned NOMO-1 viab inactive and PD-1 reversal inactive.
C[C@@H]1CN([C@H](C)CO)C(=O)Cc2cc(NS(=O)(=O)c3ccc(Cl)cc3)ccc2O[C@H]1CN(C)Cc1ccc(Cl)c(Cl)c1 was read as Hedgehog inh inactive, NOMO-1 viab 105 and PD-1 reversal inactive.
`C[C@@H]1CN([C@@H](C)CO)C(=O)c2cc(NC(=O)Nc3cccc4ccccc34)ccc2O[C@@H]1CN(C)CC1CCCCC1` gave Hedgehog inh inactive, NOMO-1 viab 118 and PD-1 reversal inactive.
For COc1ccc(NC(=O)Nc2ccc3c(c2)CC(=O)N([C@H](C)CO)C[C@@H](C)[C@@H](CN(C)CC2CCCCC2)O3)cc1 the results were Hedgehog inh inactive, NOMO-1 viab inactive and PD-1 reversal inactive.
Screening C=C(C)C(=O)O[C@@H]1C2=C(C)C(=O)OC2(O)CC23OC2CC[C@H](C)[C@@]13C (some centres not stated) returned Hedgehog inh inactive, NOMO-1 viab inactive and PD-1 reversal inactive.
